DT40 TDP1 CPT: DT40-hTDP1 cell growth loss with CPT; Potency, µM (series often up to 46.2 µM), without a hit: top-dose activity change, negative = growth inhibition, usual class: inhibitors; hit rate 12% among 420,000; chicken DT40 Tdp1-/-;hTDP1 cells + 20 nM CPT, ATP luminescence, 48 h; note: potency is the fitted concentration of half-maximal effect; % is set by controls: 0 for no effect and ±100 for the full control effect; nearly all actives have a fitted effect of over 55% in size
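Chicken DT40 Tdp1-/- cells complemented with human TDP1, 400 cells/well, exposed to compounds plus 20 nM camptothecin for at least 48 h at 37 C; viability read as ATP content by CellTiter-Glo luminescence.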
MCF10A rereplic: induces DNA re-replication in MCF 10a normal breast cells | MCF 10A DNA re-replication, Hoechst nuclear intensity, 48 h | AID 624296 | hit rate 2.9% among 350,000 | Potency, µM (doses to about 46.1 µM), without a hit: at the highest dose activity, positive = re-replication, usual class: activators; note: potency is the fitted concentration of half-maximal effect; % of control where 0% means no effect; nearly all actives have a fitted effect of over 50% in size
DT40 TDP1 no CPT: qHTS for Inhibitors of human tyrosyl-DNA phosphodiesterase 1 (TDP1): qHTS in cells in absence of CPT. Potency, µM (top dose mostly 46.2 µM), for inactives: top-dose activity change, negative = growth inhibition, hits mostly inhibitors. AID 686978, 2013. DT40 Tdp1-/- hTDP1 cells, no CPT, ATP luminescence, 48 h. hit rate 15% among 420,000; note: potency is the fitted concentration of half-maximal effect; % is set by controls: 0 for no effect and ±100 for the full control effect; nearly all actives have a fitted effect of over 55% in size
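Compound effects on proliferation are scored in DT40 Tdp1-/-;hTDP1 cells in the absence of CPT. ATP levels (CellTiter-Glo luminescence) are recorded after a ≥48 hr, 37 °C incubation.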
SW480 rerep: inducers of DNA re-replication in SW480 colon cancer cells | SW480 DNA re-replication, Hoechst DNA content imaging, 48 h | Potency, µM (highest dose often 46.1 µM), without a hit: at the highest dose re-replication activation, hits mostly activators | hit rate 1.8% among 340,000 | AID 624297; note: potency is the fitted concentration of half-maximal effect; % of control where 0% means no effect; nearly all actives have a fitted effect of over 55% in size
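Per well, 250 cells were exposed to pinned compound for 48 hr. Nuclear DNA was visualised with Hoechst (40 min, 37 C) and total object intensity recorded by fluorescence scanning.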
Chronic BCR inh: inhibitors of chronic active B-cell receptor signaling; ABC-DLBCL IkBa-CBG/CBR reporter, luminescence ratio, 4 h; hit rate 0.05% among 340,000; Potency, µM (series often up to 46.1 µM), for the others: at the top dose activity change, negative = inhibition, usual class: inhibitors; active = well fitted inhibition curve with a large enough effect in the signal ratio, with a control signal flat, not every such curve was filed as active; inconclusive = small, poorly fitted or top-dose-only effect, or effect the other way, or a change in a side signal; the % refers to the signal ratio;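 note: potency is the fitted concentration of half-maximal effect; plate controls were basal doxycycline-induced cells for no effect and cells given 10 µM MG132 for full effect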
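Doxycycline induced both beetle luciferases in TMD8 lymphoma cells; IKK-driven degradation limits the IkappaBalpha-fused green signal, while red luminescence normalises for cell number and nonspecific effects. Compounds tested up to 46 uM, 4 hrs.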
IL1B secr inh: blocks inflammasome-driven IL-1 beta release | THP-1 LPS/ATP IL-1B secretion, AlphaLISA, 16 h; stronger effect = lower value | activity change, % at 57.5 µM | hit rate 4.7% among 360,000; in the data active = activity change below about -50%; inconclusive = mostly about -30% to -49%; note: % is set by controls: 0 for no effect and ±100 for the full control effect
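Secreted IL-1B measured by AlphaLISA bead assay after 16 h compound exposure of THP-1 cells; compounds (final up to 57.5 uM) added 1 h before LPS (250 ng/mL) and ATP (1.25 mM) stimulation; lower signal means less secretion.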
* hit, by the source's call; u = inconclusive; x = no result shown; ! = not active in a repeat. Shown are actives, neighbours in structure and some others; about 19% of the full set was active somewhere. Unless noted, calls come from the whole dose curve; as a rule, active = well fitted curve in the direction sought with a large enough effect; inconclusive = small, poorly fitted or top-dose-only effect, or another doubt; inactive = no such curve, though single readings can be large; an effect the other way counts as inactive or inconclusive.

SMILES | DT40 TDP1 CPT | MCF10A rereplic | DT40 TDP1 no CPT | SW480 rerep | Chronic BCR inh | IL1B secr inh
CC(C)NC(=O)N(C)C[C@H]1Oc2c(NC(=O)Cc3ccccc3)cccc2C(=O)N([C@H](C)CO)C[C@@H]1C | -12.9% | -10.4% | -6.8% | 3.0% | -0.2% | 19.4
O=C(c1cc[n+]([O-])cc1)N1CCCC(N2CCN(c3cccc(C(F)(F)F)c3)CC2)C1 (stereo unspecified) | 10.3µM* | 1.9% | u | -1.5% | u | 0.0
CC(C)(CNC(=O)CCNC(=O)c1ccc(Br)cc1)N1CCOCC1 | 2.7% | 5.3% | 2.5% | 0.2% | u | 10.5
Cc1c(C)c2cc3c(C)coc3cc2oc1=O | 7.7% | 1.3% | 20.2% | -8.6% | -1.6% | -51.1*
COc1ccc(-c2cnc3c(NC(C)=O)cc(-c4ccc(C(=O)NC5CC5)cc4)cn23)cc1OC | 23.1µM* | x | 23.1µM* | x | x | 0.0
Cc1nc(SC(C)C(=O)Nc2ccccc2C)cc(-c2ccccc2)n1 (stereo unspecified) | 14.6µM* | x | 20.6µM* | x | x | x
O=C(COc1ccccc1C(=O)O)Nc1ccc(SC(F)F)cc1 | 16.4µM* | 0.2% | 16.4µM* | -8.6% | -23.3% | -1.6
Cc1nc2ccc(S(=O)(=O)NCC(=O)NC(C)c3ccccc3)cc2s1 (stereo unspecified) | -4.6% | 0.651µM* | 1.4% | -20.9% | 0.0% | 5.4
O=C(NCc1ccccc1F)Nc1ccc([N+](=O)[O-])cc1 | u | 1.8% | 25.9µM* | -1.8% | u | -14.6
CCN(CC)CCOC(=O)c1ccc(N)cc1 | -1.0% | -14.3% | -14.6% | -49.4% | -23.5% | 22.0
CCn1cc(C(=O)NCCC(=O)NCCCO)c(=O)c2cc3c(cc21)OCO3 | 4.7% | 2.1% | 2.8% | -1.4% | -0.6% | -12.7
Cc1ccc(NC(=O)CCCSc2ccccc2)cc1S(=O)(=O)N1CCOCC1 | 3.2% | 8.7% | -11.3% | -2.0% | -0.2% | -51.6*
C[C@@H]1C=CC(=O)O[C@@H]1c1ccc(Cl)cc1 | 7.31µM* | u | 7.31µM* | 1.2% | u | -108.0*
CCN=C1S/C(=C\c2cn(CC)c3ccccc23)C(=O)N1CC | 23.1µM* | u | 10.3µM* | 14.6% | -0.7% | -26.4
COc1ccc(/C=C2\SC(N3CCCCC3)=NC2=O)cc1 | 11.6µM* | 3.0% | u | -5.3% | 0.3% | -1.0
CN(Cc1ccc(Cl)cc1)C(=O)CCl | 2.31µM* | u | 2.59µM* | u | u | -103.4*
CC1(C)CC(=O)C=C(c2ccc(-c3ccc4[nH]ccc4c3)cc2)C1=O | u | x | 25.9µM* | x | x | -14.7
COc1ccc(Cn2c(CO)cnc2SCc2ccc(F)cc2)cc1 | u | x | 18.4µM* | x | x | x
O=C(NCCN1CCCC1)C(c1ccccc1)c1ccccc1 | 2.1% | 23.1µM* | 19.2% | u | -0.4% | -25.2
Cc1cccc(C)c1NC(=O)C(c1ccccc1)N1CCN(C/C=C/c2ccccc2)CC1 (stereo unspecified) | 18.4µM* | x | u | x | x | -10.4
O=S(=O)(NCc1nc(-c2ccccc2)no1)c1ccc(F)cc1 | -13.7% | 5.5% | -6.1% | 1.1% | u | -0.9
COCC(=O)Oc1c(Sc2ccc(C)cc2)c(C)nn1C(C)(C)C | -21.4% | x | -23.9% | x | x | x
COc1ccc(C(=O)Oc2c(Sc3ccc(Cl)cc3)c(C)nn2C(C)(C)C)cc1OC | 23.1µM* | x | u | x | x | x
Cc1cc(NC(=O)CSc2cn(CCNC(=O)c3ccccc3)c3ccccc23)no1 | -21.2% | u | u | -1.6% | u | -16.3
Cc1coc2cc3oc(=O)c(CC(=O)N4CCCCC4)c(C)c3cc12 | -13.1% | x | -21.3% | x | x | x
SMILES | DT40 TDP1 CPT | MCF10A rereplic | DT40 TDP1 no CPT | SW480 rerep | Chronic BCR inh | IL1B secr inh
CC1=C(Nc2ccc(C(=O)O)cc2)C(=O)c2ccccc2C1=O | u | u | u | -8.1% | u | 30.1
Cc1ccc(C(=O)NCC(=O)OCC(=O)c2cccc3ccccc23)cc1 | u | x | -25.3% | x | x | x
COc1ccc(NC(=O)C2CCCN2S(=O)(=O)c2ccc3c(c2)CCC(=O)N3)c(OC)c1 (stereo unspecified) | 13µM* | -2.0% | 16.4µM* | -0.3% | 12.6% | -15.1
CCOc1ccc(NC(=O)c2cc3cc(C)ccc3n2C)cc1 | -4.4% | x | -21.4% | x | x | x
Cc1ccccc1-c1cc2nc(NCc3ccc4occc4c3)n(C)c(=O)c2s1 | 18.4µM* | x | u | x | x | -9.7
COc1cccc(C(=O)Oc2c(Sc3ccc(C)cc3)c(C)nn2C(C)(C)C)c1OC | 16.4µM* | x | 23.1µM* | x | x | x
CCOc1ccc(S(=O)(=O)n2cnc3cc(C)c(C)cc32)cc1 | u | u | 8.2µM* | 13.4% | -3.6% | -18.6
COc1ccccc1NC(=O)CSc1nncs1 | -1.9% | 0.6% | -10.0% | 7.5% | 2.3% | 13.1
Cc1ccc2c(CC(=O)Nc3c(C(=O)c4ccc(F)cc4)oc4ccccc34)coc2c1 | -1.3% | x | -19.7% | x | x | x
Cc1ccc(CN(C)C(=O)C2CCC(=O)N(CCc3ccccc3)C2)o1 (stereo unspecified) | u | 1.6% | u | 5.5% | 8.2% | -1.0
CCS(=O)(=O)c1ccc2oc(Nc3ccc(OC)cc3)nc2c1 | 13.9% | -20.5% | -19.3% | -4.5% | u | -1.2
Cc1ccc(S(=O)(=O)N2C[C@@H]3c4ccccc4N(S(=O)(=O)c4ccc(C)cc4)[C@@H]3[C@@H](C)C2CC(=O)c2ccccc2)cc1 (stereo partly specified) | 3.8% | 20.4% | -3.3% | u | 2.4% | -4.7
COc1cc(/C=C/C(=O)OC(C)C(=O)Nc2c(C)n(C)n(-c3ccccc3)c2=O)ccc1O (stereo unspecified) | -15.9% | 3.5% | -12.2% | -11.0% | 1.3% | 9.5
Cn1nc(C(=O)N2CCN(c3ccccc3F)CC2)c2c1-c1ccccc1S(=O)(=O)C2 | 14.6µM*! | 4.8% | u | 11.8% | -22.3% | 0.0
CCOC(=O)c1sc(C)c2c1NC(c1ccc(N(C)C)cc1)NC2=O (stereo unspecified) | u | 25.7% | u | 28.0% | -5.2% | -17.3
Cc1ccc(CNC(=O)c2ccc([N+](=O)[O-])o2)cc1 | 16.4µM* | u | u | u | -4.2% | u
COc1ccc2[nH]c(O)c(N=NC(=O)c3ccc(NS(=O)(=O)c4cccs4)cc3)c2c1 | -10.7% | 2.9% | 7.2% | -15.3% | -0.7% | 11.2

Screens as filed in PubChem BioAssay.
